The source made the active and inactive calls. Unless noted, how the calls were made is not given here.
Legend:
[1] = A549 cell viability effects, profiling panel, calcein-AM fluorescence, 48 h, basal (AID 1162); settings: higher = more signal; further: test concentration not given here
[2] = adipocyte viability effects, profiling panel, cell-based, 3T3-L1 adipocytes, calcein-AM fluorescence, 48 h, basal (AID 1163); settings: 3T3-L1 adipocytes viability, higher = more signal; further: test concentration not given here
[3] = HepG2 cell viability effects, profiling panel, calcein-AM fluorescence, 48 h, basal (AID 1164); settings: higher = more signal; further: test concentration not given here
[4] = MM1S cell viability effects, profiling panel, calcein-AM fluorescence, 48 h, basal (AID 1165); settings: higher = more signal;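 further: viability of MM1S multiple myeloma cells under basal unstimulated conditions; test concentration not given here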
[5] = basal RPMI8226 viability, no added stimulus, profiling panel, cell-based, calcein-AM fluorescence, 48 h, PK04 Diversity Set (AID 1166); settings: RPMI8226 myeloma viability, higher = more signal;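 further: cells grown under basal conditions without added stimulus; test concentration not given here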
[6] = basal HepG2 mitochondrial membrane potential changes, profiling panel, cell-based, JC-1 fluorescence, 24 h, 100 nL compound (AID 1167); settings: higher = more signal; further: test concentration not given here
[7] = basal 3T3-L1 adipocyte mitochondrial potential changes, profiling panel, cell-based, JC-1 fluorescence, 3T3-L1 adipocytes, 24 h, 100 nL compound (AID 1168); settings: JC-1 mitochondrial fluorescence, higher = more signal, called active from +8 up or from −8 down; further: test concentration not given here
[8] = basal RPMI8226 mitochondrial membrane potential changes, profiling panel, cell-based, JC-1 fluorescence, 24 h, 100 nL compound (AID 1169); settings: RPMI8226 myeloma, JC-1 mitochondrial potential fluorescence, higher = more signal; further: test concentration not given here
[9] = basal MM1S mitochondrial membrane potential changes, profiling panel, cell-based, JC-1 fluorescence, 24 h, 100 nL compound (AID 1170); settings: higher = more signal; further: test concentration not given here
[10] = A549 lung cancer cell viability effects, profiling panel, resazurin fluorescence, 24 h, PK04 Diversity Set (AID 1171); settings: higher = more signal, called active from +8 up or from −8 down; further: test concentration not given here
[11] = HepG2 liver cancer cell viability effects, profiling panel, resazurin fluorescence, 24 h, PK04 Diversity Set (AID 1172); settings: higher = more signal; further: test concentration not given here
[12] = basal S. cerevisiae growth modulation, no modifier, primary screen, OD600, strain BY4716, 24 h, basal condition (AID 1173); settings: OD600, 24 h, higher = more signal, called active from +8 up or from −8 down
[13] = MM1S myeloma cell viability, profiling panel, resazurin fluorescence, basal, 24 h, PK04 Diversity Set (AID 1174); settings: higher = more signal, called active from +8 up or from −8 down;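 further: MM1S multiple myeloma cell line; test concentration not given here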
[14] = molecular target: Dihydroorotate dehydrogenase (quinone), mitochondrial (Plasmodium falciparum (isolate 3D7)) (UniProt Q08210); experiment: PfDHODH enzyme inhibitors, primary screen, biochemical, C-terminal His tag, absorbance 600 nm (AID 1175); settings: DCIP absorbance 600 nm, higher = more signal, called active from +8 up or from −8 down;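 further: recombinant parasite enzyme with a five histidine tag at its C terminus; test concentration not given here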
Chain of Dihydroorotate dehydrogenase (quinone), mitochondrial (Plasmodium falciparum (isolate 3D7)) (Q08210 whole entry, looked up): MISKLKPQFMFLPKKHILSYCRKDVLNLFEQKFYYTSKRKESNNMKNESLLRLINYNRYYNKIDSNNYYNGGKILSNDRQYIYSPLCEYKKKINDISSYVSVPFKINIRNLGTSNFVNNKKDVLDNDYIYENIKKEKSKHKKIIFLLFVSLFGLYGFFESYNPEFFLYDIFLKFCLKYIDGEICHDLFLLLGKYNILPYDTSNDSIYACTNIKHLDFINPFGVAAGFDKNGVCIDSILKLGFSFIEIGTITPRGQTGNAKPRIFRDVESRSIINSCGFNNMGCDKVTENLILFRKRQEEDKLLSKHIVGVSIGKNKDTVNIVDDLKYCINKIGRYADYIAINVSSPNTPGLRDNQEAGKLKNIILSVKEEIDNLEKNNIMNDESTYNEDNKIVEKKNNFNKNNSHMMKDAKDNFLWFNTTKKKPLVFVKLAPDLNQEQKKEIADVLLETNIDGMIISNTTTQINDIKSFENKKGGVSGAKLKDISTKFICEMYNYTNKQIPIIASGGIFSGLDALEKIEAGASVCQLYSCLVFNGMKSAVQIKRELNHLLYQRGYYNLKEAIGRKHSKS

[15] = P. aeruginosa biofilm formation inhibitors, primary screen, strain PAO1, LB-PBS medium, absorbance 600 nm (AID 1176); further: test concentration not given here; settings: P. aeruginosa PAO1 growth/biofilm, A600, 12 h; higher = more signal
[16] = S. cerevisiae RM11-1a growth modifiers, primary screen, strain RM11-1a, OD600, basal, 24 h (AID 1177); settings: OD600, 24 h, higher = more signal, called active from +8 up or from −8 down;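 further: cultures grown under basal conditions with no added stressor; test concentration not given here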
[17] = E. coli acrAB mutant growth effects, primary screen, E. coli filamentation inducers, strain DRC39, OD650, 24 h (AID 1178); settings: higher = more signal, called active from +8 up or from −8 down;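 further: growth measured as culture turbidity by optical density at 650 nm; test concentration not given here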
[18] = E. coli acrAB mutant growth effects, primary screen, E. coli filamentation inducers, strain DRC39, OD650, 48 h (AID 1179);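 further: screen aims at cell division blockers that make cells filament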; settings: E. coli DRC39 delta-acrAB growth, higher = more signal, called active from +8 up or from −8 down
[19] = RPMI8226 myeloma cell viability, profiling panel, resazurin fluorescence, basal, 24 h, PK04 Diversity Set (AID 1180); settings: higher = more signal;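 further: RPMI8826 multiple myeloma cell line at 5000 cells per well; test concentration not given here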
[20] = molecular target: E3 ubiquitin-protein ligase XIAP (Homo sapiens) (UniProt P98170); experiment: XIAP binders, primary screen, biophysical, small-molecule microarray, fluorescence 635 nm (AID 1181); settings: small-molecule microarray binding, higher = more signal;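 further: score merges 667 nm emission and signal to noise over triplicate slides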
Chain of E3 ubiquitin-protein ligase XIAP (Homo sapiens) (P98170 whole entry, looked up): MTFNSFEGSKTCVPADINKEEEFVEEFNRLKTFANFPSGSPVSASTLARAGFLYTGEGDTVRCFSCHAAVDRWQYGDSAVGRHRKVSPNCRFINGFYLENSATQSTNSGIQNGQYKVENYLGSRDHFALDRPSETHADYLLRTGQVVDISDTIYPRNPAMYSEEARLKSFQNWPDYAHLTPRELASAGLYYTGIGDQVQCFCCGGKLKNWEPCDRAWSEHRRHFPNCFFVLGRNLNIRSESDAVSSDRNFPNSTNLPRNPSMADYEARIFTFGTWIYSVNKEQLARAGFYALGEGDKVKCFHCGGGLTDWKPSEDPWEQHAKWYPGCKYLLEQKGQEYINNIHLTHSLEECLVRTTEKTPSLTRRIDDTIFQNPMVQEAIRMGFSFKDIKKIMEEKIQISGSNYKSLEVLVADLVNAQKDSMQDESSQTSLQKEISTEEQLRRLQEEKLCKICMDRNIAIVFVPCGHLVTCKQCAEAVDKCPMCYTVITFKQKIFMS

Row | Compound | z-score [1] | z-score [2] | z-score [3] | z-score [4] | z-score [5] | z-score [6] | z-score [7] | z-score [8] | z-score [9] | z-score [10] | z-score [11] | z-score [12] | z-score [13] | composite z-score [14] | z-score [15] | z-score [16] | z-score [17] | z-score [18] | z-score [19] | composite z-score [20]
1 | CCCCc1nc2c(c3c1C[C@H](C)OC3)CN(CCOc1ccccc1)CC2 | 1.71 | 0.734 | 0.681 | 0.039 | -0.657 | 1.76 | 0.494 (inactive) | 0.539 | 0.568 | -0.682 (inactive) | -0.492 | -3.28 (inactive) | 0.422 (inactive) | -0.845 (inactive) | 1.1 (inactive) | -1.49 (inactive) | 1.18 (inactive) | -0.908 (inactive) | 0.386 | 0.437
2 | CC(=O)OC[C@H]1O[C@H](CCON=C2[C@H]3CCn4c(=O)n(-c5ccccc5)c(=O)n4[C@H]3[C@H](O)[C@@H]3O[C@H]23)C=C[C@@H]1OC(C)=O | 0.0488 | -1.08 | 0.254 | -0.775 | -0.645 | -0.58 | -0.91 (inactive) | 0.602 | -0.876 | -0.862 (inactive) | -0.609 | 0.0957 (inactive) | -3.19 (inactive) | 0.33 (inactive) | -0.95 (inactive) | 0.393 (inactive) | 0.785 (inactive) | 1.17 (inactive) | -0.759 | -0.148
3 | COc1cccc([C@H]2Oc3ccc(OC)cc3C(=NOC[C@@H](O)[C@H]3O[C@@H]4OC(C)(C)O[C@@H]4[C@H]3O)[C@@H]2O)c1 | -0.0077 | 0.568 | -1.49 | -0.174 | -0.684 | -1.27 | -0.751 (inactive) | -0.578 | 0.49 | -0.794 (inactive) | -0.791 | -6.98 (inactive) | -1.21 (inactive) | 0.474 (inactive) | 0.56 (inactive) | -0.0039 (inactive) | -0.218 (inactive) | 0.0308 (inactive) | -0.687 | 0.0865
4 | CCOC(=O)[C@H](CC(C)C)NC(=O)CCC1CC(OC(=O)NCCc2ccc(F)cc2)CC2(CCCC(COC(=O)NCC3CCCCC3)O2)O1 (stereo not given in full) | -0.656 | 0.0504 | -0.843 | -0.222 | 0.444 | -1.77 | -0.293 (inactive) | -0.168 | -0.24 | 0.21 (inactive) | 1.1 | 0.776 (inactive) | 0.0789 (inactive) | -0.161 (inactive) | 0.201 (inactive) | -0.547 (inactive) | -0.0313 (inactive) | -1.02 (inactive) | 0.738 | -0.153
5 | O=C(NN=C1C[C@@H](O)[C@@H](O)[C@@H]2[C@@H]3C(=O)N(C[C@@H]4CCCO4)C(=O)[C@@H]3CC[C@@H]12)OCc1ccccc1 | 0.468 | 0.211 | -0.293 | -0.745 | 0.215 | 0.795 | 0.131 (inactive) | 0.103 | -0.989 | -0.451 (inactive) | 0.0986 | -0.485 (inactive) | 0.169 (inactive) | -2.17 (inactive) | 0.328 (inactive) | -1.49 (inactive) | -0.0573 (inactive) | 0.118 (inactive) | -0.111 | 0.0623
6 | C#CCCCON=C1C[C@@H](O)[C@@H](O)[C@@H]2[C@@H]3C(=O)N(CC)C(=O)[C@@H]3CC[C@@H]12 | -0.36 | -0.843 | 0.075 | 0.0133 | 0.338 | -0.836 | -1.26 (inactive) | -0.0744 | -0.312 | -0.526 (inactive) | -0.245 | 0.961 (inactive) | -0.529 (inactive) | -0.367 (inactive) | 0.07 (inactive) | 0.375 (inactive) | 0.0322 (inactive) | -0.569 (inactive) | -0.244 | -0.0473
7 | CCOC(=O)[C@H](Cc1ccccc1)NC(=O)CCC1CC(OC(=O)NCCc2ccc(F)cc2)CC2(CCCC(COC(=O)NCCc3ccccc3OC)O2)O1 (stereo not given in full) | -0.793 | -0.702 | 0.492 | -2.99 | -1.42 | 0.723 | 0.3 (inactive) | 0.165 | -1.02 | -0.301 (inactive) | -0.0425 | 0.456 (inactive) | -0.288 (inactive) | -0.732 (inactive) | 0.626 (inactive) | 0.476 (inactive) | -0.0222 (inactive) | -1.19 (inactive) | 0.0228 | -0.0796
8 | COC(=O)[C@H]1[C@@H](O)[C@@]2(O)c3ccccc3O[C@@]2(c2ccccc2)[C@@H]1c1ccccc1 | -0.895 | -0.535 | -2.85 | -2.81 | -3.1 | -1.85 | -0.144 (inactive) | -0.231 | -0.341 | -0.146 (inactive) | -0.314 | 0.358 (inactive) | -0.683 (inactive) | 0.154 (inactive) | -0.175 (inactive) | 0.653 (inactive) | -0.306 (inactive) | -0.446 (inactive) | -0.857 | -0.173
9 | C[C@H]1CC[C@H]2C(=O)O[C@H](COc3ccc(C(C)(C)C)cc3)CN2[C@@H]1c1ccc(Br)cc1 | 0.354 | 0.356 | 0.573 | 0.0772 | -2.09 | -0.568 | -0.372 (inactive) | -0.841 | 1.33 | 0.636 (inactive) | -0.158 | -0.407 (inactive) | 0.422 (inactive) | 0.159 (inactive) | -0.409 (inactive) | -0.0809 (inactive) | -1.42 (inactive) | -1.37 (inactive) | 0.432 | -0.19

— PubChem BioAssay
